What all share (assay): NCI-60 one-dose screen, 48 h (100 = growth as untreated, 0 = no growth, -100 = all killed)
What all share (details): 10 µM unless noted

Experiment [1] concerns SK-MEL-2 melanoma.
Experiment [2] relates to EKVX NSCLC.
The test system of experiment [3] is SN12C renal.
Experiment [4] relates to UO-31 renal.
In experiment [5] the test system is TK-10 renal.
In experiment [6] the test system is ACHN renal.
Experiment [7] has as its system A498 renal.
Experiment [8] relates to CCRF-CEM leukemia.
Experiment [9] deals with MOLT-4 leukemia.
Experiment [10] concerns SR leukemia.

About 83,000 compounds went through this panel and 20% of them were active in at least one assay; those are over-represented in the sample as a whole.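 Interpretation: 100, growth as untreated; towards 0, rising growth inhibition; 0, no net growth; 0 to -100, cell death. Compounds scoring below 10 were considered active.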 Values without a mark were called inactive. Activity calls are given as the source filed them.

`COc1cc(-c2csc(NC(=O)Nc3ccc(C(F)(F)F)cc3)n2)cc(OC)c1OC`: the growth is -23.8% (active) in [1]; 5.7% (active) in experiment [2]; 3.08% (active) in experiment [3]; -2.16% (active) in [4]; 4.58% (active) in experiment [5]; 3.21% (active) in experiment [6]. In addition, the growth is -24.1% (active) in experiment [7], 5.13% (active) in experiment [8], -9.27% (active) in [9] and -3.44% (active) in experiment [10].
On to `COc1ccc(-c2cc(-c3nnc(SCC(=O)Nc4ccc(C(C)=O)cc4)o3)c3ccccc3n2)cc1`, for which the growth in experiment [1] was 40.1%; in experiment [2], 23.2%; in experiment [3] it was -40.5% (active); in experiment [4] it was -70.7% (active); in experiment [5], -28.8% (active); in experiment [6], -11.6% (active). In addition, the growth was 18.3% in experiment [7], 32.7% in experiment [8], 23% in [9] and -19.5% (active) in experiment [10].
Regarding `O=C1CC23OC4ON=C(Br)C4C2C(O)c2ccccc2N13` (stereo not given), the growth in experiment [1] was 89.8%; in [2], 92.1%; in experiment [3], 101%; in experiment [4] it was 63.4%; in experiment [5] it was 132%; in [6], 94.3%. The growth was 118% in experiment [7], 111% in [8], 99.6% in [9] and 107% in [10].
On to `CCN1CCN(c2ccc(NC(=O)Nc3nc4ccc(-c5ccccc5OC)cc4s3)cc2)CC1`, for which the growth in [1] is -65.5% (active); in experiment [2], -68.4% (active); in experiment [3] it was -82.1% (active); in [4] it was -91.6% (active); in experiment [5], -48% (active); in experiment [6], -95.5% (active). Also, the growth in experiment [7] is 70.2%; in [8], -17.3% (active); in experiment [9], -51.7% (active); in [10], -38% (active).
For `O=c1c2ccccc2n(CC(O)CN2CCCC2)c2c(Br)cccc12` (stereo not given), the growth in [1] is 112%; in experiment [2] it was 99.1%; in experiment [3], 109%; in [4] it was 89.1%; in [5] it was 106%; in [6], 108%. In addition, the growth in [7] was 71.8%; in experiment [8], 82.3%; in experiment [9] it was 104%; in [10], 77%.
`O=C(CCl)N1CCCc2ccccc21`: the growth in experiment [1] was 110%; in [2], 96.4%; in [3], 93.8%; in experiment [4], 82.8%; in experiment [5] it was 102%; in experiment [6], 101%. In addition, the growth in [7] was 94.5%; in [8] it was 96.8%; in experiment [9], 93.5%; in experiment [10], 101%.
As to `O=C(O)c1cn(C2CC2)c2cc(N3CCN(C(=O)CSc4nnc(-c5ccc(Cl)cc5)n4-c4ccccc4)CC3)c(F)cc2c1=O`, the growth in experiment [1] is 104%; in [2], 111%; in experiment [3], 102%; in [4], 84.7%; in experiment [5] it was 99.4%; in experiment [6], 108%. The growth in experiment [7] is 67.8%; in experiment [8], 84.3%; in experiment [9], 103%; in [10], 89.9%.
`Cn1nc(C(F)(F)F)c(-c2cc(C(F)(F)F)cc(C(F)(F)F)c2)c1-c1ccc(OCc2ccc(Cl)cc2)cc1O`: the growth is -34% (active) in experiment [1]; 7.7% (active) in [2]; 7.93% (active) in experiment [3]; -1.27% (active) in experiment [4]; 9.29% (active) in experiment [5]; 7.22% (active) in experiment [6]. In addition, the growth in experiment [7] is -26.9% (active); in [8], 6.82% (active); in experiment [9] it was -11.7% (active); in experiment [10], -4.24% (active).
With `COc1ccc(/C(=N\O)c2cc(C)c(OC)c(C)c2)cc1O`, the growth in experiment [1] is 37.6%; in [2] it was 51.7%; in experiment [3], 39.4%; in experiment [4], 51.6%; in experiment [5] it was 72%; in experiment [6], 31.7%. The growth in [7] is 6.79% (active); in [8] it was 7.8% (active); in experiment [9] it was 13.8%; in experiment [10], 10.3%.
Consider `O=C(O)C(C(=O)O)c1cccc2ccccc12`, for which the growth in experiment [1] was 95.2%; in [2], 108%; in [3], 100%; in experiment [4], 88.5%; in experiment [5] it was 89.3%; in [6], 105%. The growth in experiment [7] is 85.6%; in [8], 92.2%; in experiment [9], 94.4%; in [10], 90.6%.
Take `COc1ccc(/C=C/C(=O)C(CC2CCC2)C(=O)/C=C/c2ccc(OC)c(OC)c2)cc1OC`: the growth in experiment [1] is -16.7% (active); in [2], -0.196% (active); in [3], -20.7% (active); in experiment [4], -98.1% (active); in experiment [5], -32.8% (active); in experiment [6], -77.2% (active). Also, the growth in experiment [7] was -34.5% (active); in [8], 8.4% (active); in experiment [9], 4.1% (active); in experiment [10] it was -17% (active).
For the molecule `CCCCc1n(Cc2ccc3ccccc3n2)cc[n+]1Cc1ccc2ccccc2c1`, the growth in experiment [1] was -35.7% (active); in [2], 41.7%; in experiment [3] it was 1.13% (active); in experiment [4], 69.2%; in [5], -5.08% (active); in [6], 61.2%. In addition, the growth in experiment [7] is 7.02% (active); in [8], 6.45% (active); in [9], 4.42% (active); in experiment [10], -27.1% (active).
Consider `Cc1cc(C)n(-c2nc(-c3cccs3)c(C#N)c(=O)[nH]2)n1`, for which the growth was 97.2% in [1]; 95.5% in experiment [2]; 95.8% in experiment [3]; 89.1% in [4]; 103% in [5]; 108% in experiment [6]. Further, the growth in experiment [7] is 93.8%; in [8], 103%; in [9], 87%; in [10], 100%.
Regarding `CCOc1ccccc1C(=O)/C=C/c1cc2ccccc2[nH]c1=O`, the growth in experiment [1] was 4.96% (active); in experiment [2], -1.6% (active); in experiment [3], -20.9% (active); in experiment [4], -97.7% (active); in experiment [5], 15%; in experiment [6], -5.01% (active). For the same molecule, the growth was -14.7% (active) in experiment [7], -0.719% (active) in experiment [8], 5.16% (active) in experiment [9] and 4% (active) in experiment [10].
Regarding `COc1ccc(C(=O)c2cc(OC)c(C)c(OC)c2)cc1OC(=O)CCl`, the growth in experiment [1] was 35.4%; in experiment [2], 64.4%; in experiment [3], 41.5%; in experiment [4], 49.9%; in experiment [5], 66.5%; in experiment [6] it was 41.5%. The growth was 78.5% in experiment [7], 11.9% in [8], 13.6% in experiment [9] and 12.5% in [10].
As to `Cn1cc(-c2ccc3c(c2)ncn3-c2ccc(CC(=O)Nc3cc(C(C)(C)C)on3)cc2)cn1`, the growth in experiment [1] is 23.4%; in experiment [2] it was 20.5%; in experiment [3], 13.1%; in experiment [4] it was 3.88% (active); in experiment [5] it was -8.53% (active); in experiment [6] it was 6.24% (active). For the same molecule, the growth in [7] is -47.1% (active); in [8], 57.7%; in experiment [9], 27.4%; in experiment [10], 18.8%.
Consider `Nc1cc(N)nc(SCC(=O)O)n1`, for which the growth in experiment [1] is 99.7%; in experiment [2], 106%; in experiment [3], 103%; in [4] it was 94.4%; in [5] it was 98.2%; in [6] it was 109%. The growth was 89.4% in [7], 96.2% in experiment [8], 103% in experiment [9] and 92.3% in [10].
Turning to `COc1ccc(NC(=O)c2sc3nc(C)c(C(C)=O)cc3c2N)cc1`, the growth in [1] was 98.5%; in [2] it was 97.2%; in experiment [3] it was 101%; in experiment [4], 105%; in [5] it was 75.2%; in [6] it was 95.3%. For the same molecule, the growth in experiment [7] was 71.1%; in experiment [8], 92.2%; in [9], 84.9%; in experiment [10], 84.3%.
On to `CCN1CCN(Cc2ccc(NC(=O)c3cccc(C#Cc4cccc5[nH]nc(N)c45)c3)cc2C(F)(F)F)CC1`, for which the growth in experiment [1] was -70.1% (active); in experiment [2], -46.4% (active); in [3], -35.4% (active); in [4] it was -92.3% (active); in [5], -94.4% (active); in experiment [6], -81.1% (active). The growth in experiment [7] was -63.5% (active); in experiment [8] it was -16.2% (active); in experiment [9], -31.2% (active); in experiment [10], -49.2% (active).
Turning to `OCCNc1nc(NCCO)nc(Nc2ccc(C3=NN(c4cc(Cl)cc(Cl)c4)C(c4ccc(Cl)cc4)C3)cc2)n1` (stereo not given), the growth in experiment [1] was 73.7%; in experiment [2], 20.6%; in experiment [3], 25.1%; in experiment [4], 18.1%; in experiment [5], -2.42% (active); in [6] it was 50.8%. The growth in [7] was 71.2%; in experiment [8] it was 13.3%; in experiment [9], 2.38% (active); in experiment [10], -29.5% (active).
Turning to `CN1CCN(/C=C2\CC(C(=O)NCc3ccc(Cl)cc3Cl)NC2=O)CC1` (stereo not given), the growth in experiment [1] is 100%; in experiment [2], 116%; in experiment [3], 106%; in experiment [4], 95%; in experiment [5], 92.7%; in experiment [6], 110%. For the same molecule, the growth was 90.8% in experiment [7], 88% in [8], 95.2% in experiment [9] and 90.3% in experiment [10].
Regarding `Cc1nc(C)c(C)nc1C`, the growth was 97.9% in experiment [1]; 109% in [2]; 101% in [3]; 93.4% in experiment [4]; 95.7% in experiment [5]; 114% in experiment [6]. Further, the growth in experiment [7] was 102%; in [8] it was 89.5%; in experiment [9] it was 99.8%; in experiment [10] it was 108%.
As for `C/C(=N/Nc1nc2ccccc2n1C)c1ccccn1`, the growth in experiment [1] is 39.8%; in [2] it was 6.63% (active); in [3] it was 10.1%; in experiment [4] it was -16.4% (active); in [5] it was 36.8%; in experiment [6], 10.3%. The growth in experiment [7] is -29.8% (active); in experiment [8] it was -6.15% (active); in [9] it was 1.82% (active); in [10], 3.01% (active).
For `O=C1CCC23OC(C(O)c4ccccc4N12)C1C(Br)=NOC13` (stereo not given), the growth in [1] is 108%; in experiment [2], 99.7%; in [3], 90.7%; in experiment [4], 87.2%; in experiment [5] it was 98.5%; in experiment [6], 104%. Also, the growth was 108% in [7], 103% in experiment [8], 103% in experiment [9] and 102% in experiment [10].
Regarding `COc1ccc2c(c1)Oc1nc(N)c(C#N)c(N)c1C2Sc1ccc(O)cc1` (stereo not given), the growth in [1] is 87.5%; in [2] it was 77.7%; in experiment [3], 89.4%; in experiment [4], 68.3%; in experiment [5], 98.5%; in experiment [6], 94.2%. In addition, the growth was 91.4% in experiment [7], 16.5% in experiment [8], 34.7% in [9] and 13.7% in experiment [10].
As for `O=S(=O)(O)c1ccc(N=NSc2ccc3ccccc3c2)cc1`, the growth in experiment [1] is 92.4%; in experiment [2], 99.4%; in experiment [3] it was 107%; in experiment [4], 71%; in experiment [5], 103%; in [6], 95.3%. Also, the growth in experiment [7] was 107%; in experiment [8] it was 89.8%; in [9], 94.2%; in experiment [10], 104%.

Source of the values: PubChem BioAssay (NCI).
